Values of other authors as cited in PubChem BioAssay AID977611.
Values joined by “and” are separate entries in the source; they are usually repeats but may differ in a detail not shown here. Equal entries are not always repeated. Hit rate of the full screen: of about 3,900 compounds, about 3,900 (100%) were called active. Cut-off not given; nearly all actives show Kd up to about 4200 µM. So high a share suggests a set chosen from earlier hits. This is one part of the list.

assay: PubChem AID 977611; conditions: PDB protein-ligand complexes, literature Kd

Compound	Kd
O=P(O)(O)OC1C(OP(=O)(O)O)C(OP(=O)(O)O)C(OP(=O)(O)O)C(OP(=O)(O)O)C1OP(=O)(O)O (stereo not drawn)	180 nM (active)
NC(=O)c1ccc[n+]([C@@H]2O[C@H](COP(=O)([O-])OP(=O)(O)OC[C@H]3O[C@@H](n4cnc5c(N)ncnc54)[C@H](O)[C@@H]3O)[C@@H](O)[C@H]2O)c1	80 µM (active) and 63.7 µM (active)
Nc1ncnc2c1ncn2[C@@H]1O[C@H](COP(=O)(O)OP(=O)(O)O)[C@H]2O[C@]3(O[C@H]21)C([N+](=O)[O-])=CC([N+](=O)[O-])=CC3[N+](=O)[O-] (stereo partly drawn)	2100 nM (active)
